Hits are enriched below; roughly 6.7% of the tested compounds scored in any of these assays.
C diff growth – C. difficile growth inhibitors, primary screen, HTS; Clostridium difficile clinical isolate growth, OD600, 24 h; stronger effect = lower value; growth activity, negative = inhibition, % at 16 µg/mL (by protocol); 86,000 compounds, 0.25% hits; AID 1259249, 2017;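 active means mean growth activity at or below -80% and every replicate also at or below -80%; inconclusive means mean at or below -80% but some replicate above -80%; inactive means mean growth activity above -80%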;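 further: 0% = DMSO wells and -100% = levofloxacin 16 µg/mL wells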
Pf Dd2 inh – P. falciparum Dd2 growth inhibitors, primary screen, SYBR Green fluorescence, single dose replicates. 94,000 compounds, 2.3% hits. activity change, % at 10 µM. 72 h; stronger effect = lower value. AID 1159554, 2015; in the data active means activity change below about -80%; inconclusive means no clear call, values can overlap the other calls
T cruzi growth-1 – T. cruzi intracellular proliferation inhibitors, primary screen, cell-based, beta-gal Tulahuen parasites, NIH3T3 host, luminescence | inhibition, % at 8.34 µM | T. cruzi beta-gal in NIH3T3, GalScreen luminescence, 90 h | 77,000 compounds, 5.9% hits | AID 624255, 2012;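 active means mean inhibition above about 93%, with at least 55% of replicates each passing it, limit read from the data, passing the limit was not always enough; inconclusive means only one of those two conditions holds; inactive means neither condition holds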
T cruzi growth-2 – T. cruzi intracellular proliferation inhibitors, confirmation, cell-based, NIH3T3 host, beta-gal parasite, luminescence, cherry-pick; AID 651739, 2012; inhibition, % at 8.35 µM; shares compounds with T cruzi growth-1; T. cruzi beta-gal in NIH3T3, GalScreen luminescence, 90 h; 5,600 compounds, 72% hits;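 active means mean replicate inhibition above about 95% and at least 55% of replicates individually reaching it, limit read from the data; inconclusive means only one of the two criteria is met; inactive means neither criterion is met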
T cruzi growth-3 – inhibitors of intracellular T. cruzi replication, confirmation, NIH3T3 host cells, beta-gal parasites, cherry-pick, set 2 | 5,600 compounds, 21% hits | AID 651740, 2012 | inhibition, % at 2.09 µM | shares compounds with T cruzi growth-1 | T. cruzi beta-gal in NIH3T3, GalScreen luminescence, 90 h;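 active means mean inhibition above about 95%, with at least 55% of replicates also reaching it, limit read from the data; inconclusive means meets just one of the two conditions; inactive means meets neither condition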;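 further: plate controls were neutral control median for no effect and positive control median for full effect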
3T3 cytotox – cytotoxicity in mouse NIH/3T3 fibroblasts, confirmation, cytotoxicity control for T. cruzi proliferation inhibitor project, cell-based, cherry-pick, single point; NIH/3T3 viability, CellTiter-Glo ATP luminescence, 90 h; AID 651742, 2012; shares compounds with T cruzi growth-1; 5,600 compounds, 14% hits; cytotoxicity (signal decrease), % at 8.35 µM;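 active means mean signal decrease across replicates above about 35% based on untreated-well scatter, with enough replicates individually passing, limit read from the data; inconclusive means no rule stated though some were filed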;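 further: 0% = median of neutral control wells and 100% = median of positive control wells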
3T3 cytotox 2 – NIH/3T3 fibroblast cytotoxicity, confirmation, cytotoxicity control, cell-based, cherry-pick, single point, set 2 | shares compounds with T cruzi growth-1 | NIH/3T3 viability, CellTiter-Glo ATP luminescence, 90 h | inhibition, % at 24.9 µM | 5,600 compounds, 56% hits;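 active means mean loss of cell viability signal at or above a set limit, and enough replicates individually reaching it; inconclusive means meets only the mean limit or only the replicate share; inactive means meets neither condition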;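 further: 0% = median of neutral control wells and 100% = median of positive control wells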
An asterisk follows results filed as active; u = inconclusive; x = no result shown; ! = a repeat was not active.

SMILES	C diff growth	Pf Dd2 inh	T cruzi growth-1	T cruzi growth-2	T cruzi growth-3	3T3 cytotox	3T3 cytotox 2
C[C@@H]1CN([C@@H](C)CO)S(=O)(=O)c2ccc(C#CCN(C)C)cc2O[C@H]1CN(C)Cc1ccc(F)cc1	6	-77	113*	u	91	51*	103*
CC(C)CC#Cc1ccc2c(c1)O[C@H](CN(C)Cc1ccncc1)[C@@H](C)CN([C@@H](C)CO)S2(=O)=O	20	-69	130*	94	111*	u	106*
C[C@H]1CN([C@@H](C)CO)C(=O)Cc2cc(NC(=O)Cc3cn(C)c4ccccc34)ccc2O[C@@H]1CN(C)Cc1ccc(C(=O)Nc2ccccc2N)cc1	-1	-58	84	x	x	x	x
Cc1noc(C)c1NC(=O)Nc1ccc2c(c1)C(=O)N(C)[C@@H]1CC[C@H](CC(=O)N[C@H]3CCN(Cc4ccccc4)C3)O[C@H]1CO2	15	9	104*	u	2	1	-4
C[C@H]1CN([C@@H](C)CO)C(=O)c2cc(/C=C/c3ccccc3)cnc2O[C@H]1CN(C)C(=O)c1ccc(F)cc1	-6	-56	x	x	x	x	x
C[C@H]1CN([C@@H](C)CO)C(=O)c2ccccc2-c2ccccc2CO[C@H]1CN(C)S(=O)(=O)c1ccc(F)cc1	x	76	0	x	x	x	x
C[C@@H]1CCCCO[C@@H](CN(C)Cc2ccc3c(c2)OCO3)[C@@H](C)CN([C@@H](C)CO)C(=O)c2cc(NC(=O)Nc3ccc(C(F)(F)F)cc3)ccc2O1	-37	-56	u	98*	114*	u	57*
C[C@@H]1CN([C@@H](C)CO)C(=O)Cc2cc(NS(C)(=O)=O)ccc2O[C@H]1CN(C)Cc1ccc(-c2ccccc2)cc1	27	-1	88	x	x	x	x
C[C@H](CO)N1C[C@H](C)[C@@H](CN(C)C(=O)c2ccc(F)cc2)Oc2cc(-c3cccc(C#N)c3)ccc2S1(=O)=O	-7	-51	48	x	x	x	x
CCC(=O)Nc1ccc2c(c1)OC[C@H](C)N(C(=O)CN(C)C)C[C@@H](C)[C@@H](OC)CN(C)C2=O	x	-4	12	x	x	x	x
O=C(C[C@H]1CC[C@H]2[C@@H](COC[C@H](O)CN2CCc2ccccc2)O1)NCc1ccccc1	0	-21	23	x	x	x	x
COc1ccc2c3c([nH]c2c1)[C@H](CO)N(Cc1ccncc1)CC31CN(C(=O)c2cccnc2)C1	13	31	x	x	x	x	x
CO[C@@H]1CN(C)C(=O)c2ccc(NC(=O)Nc3cccc(F)c3)cc2OC[C@H](C)NC[C@H]1C	x	-82*	102*	6	11	-1	-16
C[C@@H]1CCCCO[C@@H](CN(C)S(=O)(=O)c2cn(C)cn2)[C@@H](C)CN([C@H](C)CO)C(=O)c2cc(NC(=O)Nc3cccc4ccccc34)ccc2O1	13	-39	-17	x	x	x	x
O=C(NCC(F)(F)F)[C@@H]1[C@@H](CO)[C@@H]2Cn3c(cccc3=O)[C@@H]2N1C(=O)C1CC1	-2	x	71	x	x	x	x
COC(=O)[C@@H]1[C@@H](CO)[C@@H]2Cn3c(ccc(/C=C/c4ccccc4)c3=O)[C@@H]2N1C(=O)C1CCCC1	2	x	0	x	x	x	x
CCC(=O)N1C[C@@H](C)[C@@H](OC)CN(C)C(=O)c2ccc(NC(=O)c3ccc(F)cc3)cc2OC[C@@H]1C	-5	-37	15	x	x	x	x
CCCNC(=O)[C@H]1[C@H](CO)[C@H]2Cn3c(ccc(C4=CCCC4)c3=O)[C@@H]1N2Cc1ccncc1	-6	22	99*	41	29	10	10
Cc1cc(C(=O)Nc2ccc3c(c2)C(=O)N(C)[C@@H]2CC[C@H](CC(=O)N[C@H](C)c4ccccc4)O[C@H]2CO3)no1	-8	3	-15	x	x	x	x
COc1cccc(C#Cc2ccc([C@H]3[C@@H](C#N)N(C(=O)C4CC4)[C@@H]3CO)cc2)c1	1	-37	100*	99*	107*	0	16
C[C@@H]1CN([C@@H](C)CO)S(=O)(=O)c2ccc(C#CCN(C)C)cc2O[C@H]1CN(C)Cc1ccccc1	-3	-54	109*	105*	98*	32	104*
CNC[C@@H]1Oc2ncc(C#CC3CCCC3)cc2C(=O)N([C@@H](C)CO)C[C@@H]1C	4	-31	96	x	x	x	x
Cc1noc(C)c1S(=O)(=O)Nc1ccc2c(c1)C(=O)N([C@@H](C)CO)C[C@H](C)[C@H](CN(C)Cc1ccc(C(F)(F)F)cc1)OCCCC[C@H](C)O2	x	-43	100*	96*	67	15	105*
CCCN(C)C[C@@H]1OCCCC[C@@H](C)Oc2ccc(NS(=O)(=O)c3c(C)noc3C)cc2C(=O)N([C@@H](C)CO)C[C@@H]1C	7	-61	19	x	x	x	x
CNC[C@H]1Oc2ncc(-c3ccccc3C)cc2C(=O)N([C@H](C)CO)C[C@H]1C	2	x	12	x	x	x	x
SMILES	C diff growth	Pf Dd2 inh	T cruzi growth-1	T cruzi growth-2	T cruzi growth-3	3T3 cytotox	3T3 cytotox 2
CC(C)(O)C#Cc1ccc([C@H]2[C@@H](CO)N3CCCCN(C(=O)c4cccc(F)c4)C[C@H]23)cc1	9	19	110*	36	-22	-1	5
Cc1ccc(S(=O)(=O)N(C)C[C@H]2Oc3c(NS(=O)(=O)c4ccc(Cl)cc4)cccc3C(=O)N([C@@H](C)CO)C[C@H]2C)cc1	-10	-4	67	x	x	x	x
C[C@H](CO)N1C[C@H](C)[C@@H](CN(C)C(=O)C2CCCCC2)Oc2ncc(C#CCc3ccccc3)cc2C1=O	16	-77	u	94	-19	17	106*
C[C@H]1CN([C@@H](C)CO)C(=O)c2cc(NS(=O)(=O)c3cccs3)ccc2O[C@H]1CN(C)C(=O)Nc1cccc2ccccc12	x	-8	5	x	x	x	x
CN(C)C(=O)C[C@H]1CC[C@H]2[C@@H](COc3ccc(NC(=O)Nc4cccc(Cl)c4)cc3C(=O)N2C)O1	0	6	22	x	x	x	x
CCC(=O)N1CCCCN2[C@H](CO)[C@H](c3ccc(-c4cccnc4)cc3)[C@H]2C1	2	-69	114*	37	24	-3	9
C[C@H]1CN([C@@H](C)CO)C(=O)c2cccc(NS(=O)(=O)c3cn(C)cn3)c2O[C@H]1CN(C)Cc1ccc(C(=O)O)cc1	-1	-11	26	x	x	x	x
C[C@@H]1CN([C@H](C)CO)S(=O)(=O)c2ccc(C#CCN(C)C)cc2O[C@H]1CN(C)S(=O)(=O)c1cccc(F)c1	2	-18	x	x	x	x	x
C[C@H](CO)N1C[C@H](C)[C@H](CN(C)C(=O)NC2CCCCC2)OCc2cnnn2CCCC1=O	2	0	-28	x	x	x	x

From PubChem BioAssay
